Sampled rows, rich in hits. Any-hit rate of the full collection: about 5.2%.
CR mimetic SO – yeast age-related superoxide inhibition as caloric restriction mimetic; S. cerevisiae aged cells, superoxide DHE fluorescence; active compounds read low; superoxide response (% of plate mean), % at 10 µM; 330,000 compounds, 0.18% hits;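 active = superoxide response under a set limit, about three screen SD below normal, cut at about 65% in these data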;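 note: yeast aged for seven days with compound at 30 °C before DHE staining; 100% = average MFI of all compound-treated wells on the plate with controls excluded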
ALR inh – inhibitors of human sulfhydryl oxidase ALR; inhibition, % (no concentration beside the values); 290,000 compounds, 3.8% hits; purified ALR, DTT oxidation, H2O2 HRP-luminol luminescence; P55789;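 active = mean replicate inhibition above about 79%, with every replicate also reaching it, limit read from the data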
M18AAP inhibitor – PfM18AAP enzyme inhibition; recombinant PfM18AAP, H-Glu-NHMec fluorogenic cleavage; 290,000 compounds, 1.2% hits; inhibition, % at 7.35 µM;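 active = inhibition above the campaign mean inhibition over all tested compounds plus 3 SD, cut at about 28% in these data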;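 note: 0% = plate median of test compound wells and 100% = 2 mM ZnCl2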
A3G deaminase – inhibitors of human APOBEC3G DNA deaminase | Q9HC16 | recombinant A3G, ssDNA deamination FAM/TAMRA fluorescence | inhibition, % at 20 µM | 330,000 compounds, 0.28% hits;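 active = inhibition of at least 40% at 20 µM, with no more than 30% in the related APOBEC3A deaminase screen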;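 note: plate controls were DMSO wells with A3G for no effect and wells lacking A3G enzyme for full effect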
NRP1-CendR mod – NRP-1/CendR interaction modulation; FAM-RPARPAR peptide binding to NRP-1, fluorescence polarization; inhibition, % at 25 µM; 360,000 compounds, 0.85% hits;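 active = inhibition or corrected inhibition above about 18%, plus a signal ratio from 0.5 to 1.5, limit read from the data, passing the limit was not always enough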
A3A deaminase – inhibitors of human APOBEC3A DNA deaminase; 330,000 compounds, 0.41% hits; recombinant A3A, FAM/TAMRA ssDNA deamination fluorescence; AID 493011; P31941; inhibition, % at 20 µM;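 active = at least 40% inhibition at 20 µM here, with at most 30% in a related deaminase screen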;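 note: plate controls were A3A with DMSO for no effect and wells lacking A3A enzyme for full effect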
Starred values were filed as active, the others as inactive; . = no result given.

SMILES	CR mimetic SO	ALR inh	M18AAP inhibitor	A3G deaminase	NRP1-CendR mod	A3A deaminase
COc1ccc(F)cc1S(=O)(=O)n1cc(C)nc1-c1ccccc1	99	0	0	-12	4	-9
CCCN1C=CC(=C/C=C(\C#N)C(=O)OCC)C=C1	119	99*	7	-23	.	-11
CC(=O)Nc1ccc(S(=O)(=O)Nc2ccc(Nc3ccccc3)cc2)cc1	98	99*	-73	-9	2	-5
COC(=O)CCC(=O)Nc1nnc(C(F)(F)F)s1	110	-3	-8	-1	-4	-3
CN(C)c1cc[n+](CC(=O)Nc2ccc(Cl)c([N+](=O)[O-])c2)cc1	104	-13	5	-7	3	0
COc1ccc(-c2nc3c4ccccc4ccn3c2CN2CCCCC2)cc1OC	96	-10	1	-6	-4	-1
O=C(CSc1ccc(-c2ccco2)nn1)Nc1ccccc1	97	98*	-1	3	-1	3
O=C(O)CSc1c2ccccc2cc2ccccc12	117	99*	13	0	-12	-2
CCN(CCCNC(=O)CC(C(=O)N1CCc2ccccc21)n1ccnc1)c1ccccc1 (stereo not given)	88	99*	0	-4	-2	-1
Cn1c(=O)c2[nH]c(N=Nc3ccc(N)cc3N)nc2n(C)c1=O	90	86*	26	-4	10	0
CCOC(=O)CC1=NN(c2ccccc2)C(=O)C1	92	-44	2	-1	-5	-3
COc1cccc(C(=O)NNC2OC(CO)C(O)C2O)c1 (stereo not given)	98	13	-3	-4	5	-4
Fc1ccc(-c2nc3ccncc3[nH]2)cc1	106	2	-10	-4	-2	-1
CCCCOc1ccccc1C(=O)NNC(=S)NC(=O)c1ccccc1[N+](=O)[O-]	89	84*	3	-8	10	-2
Cc1ccc(S(=O)(=O)N2CCCN(C)CC2)cc1	94	-6	-3	-11	-10	-5
COc1ccc(NC(=O)C(=O)NCC(c2ccco2)N2CCc3ccccc3C2)cc1OC (stereo not given)	87	-7	.	-4	-1	4
Cc1nnc2n1NC(c1ccc(Cl)cc1)C(C(=O)N1CCC(C)CC1)S2 (stereo not given)	92	-5	5	-8	23*	-2
CCCn1c(N)c(NCCN2CCOCC2)c(=O)[nH]c1=O	106	99*	-9	-4	3	4
CC[n+]1c(/C=C/N(C)c2ccccc2)oc2ccccc21	106	-30	15	-2	-102	-1
CSc1ncccc1C(=O)NCc1ccc(C)cc1	98	.	-1	-3	21	-3
CCc1c(C(=O)NCc2cnn(C)c2)csc1C	96	98*	-8	-4	10	0
Nc1cnc(Nc2ccc(Br)cc2)nc1N	95	96*	7	-4	-7	0
COc1cccc(NC(=O)Nc2cccnc2)c1	116	-6	1	-7	4	3
Nc1ccc2nc(CCCO)[nH]c2c1	93	99*	8	-1	-4	2
CN(C)CCn1c2c(c(SCC(=O)Nc3ccc4c(c3)OCCO4)nc1=O)CCC2	104	97*	.	-3	6	-2
SMILES	CR mimetic SO	ALR inh	M18AAP inhibitor	A3G deaminase	NRP1-CendR mod	A3A deaminase
Cc1ccc(NC(=O)c2ccccc2[N+](=O)[O-])nc1	107	-9	-12	-7	30*	-1
Cc1nc(N[C@@H](Cc2c[nH]c3ccccc23)C(=O)O)c2oc3ccccc3c2n1	109	-18	8	-4	.	-5
Cc1ccc(/C(O)=C2\C(=O)C(=O)N(C)C2c2ccc(Br)cc2)cc1 (stereo not given)	97	5	4	-5	4	-6
COc1ccc2[nH]c(=O)c(CN(C(C)=O)c3cccc(C)c3)cc2c1	108	-15	-3	-5	-2	-3
CC(C)(C)C(C(=O)NC1CCCC1)N1CCN(c2ncccc2C#N)CC1 (stereo not given)	.	.	.	.	30*	.
COc1cc(CO)c(OC)c([N+](=O)[O-])c1	108	-17	17	-2	15	2
COc1ccc(CNc2ncc(-c3cccc([N+](=O)[O-])c3)n2C)c(OC)c1OC	100	98*	8	-7	3	-6
Cc1ccc(SC[C@H](Cc2ccccc2)N2CCN(CCc3ccccc3)CCC2=O)cc1	100	-19	.	-4	-5	-1
Cc1c(Cl)cccc1NC(=O)CSc1nc(=O)n(CCCN2CCOCC2)c2c1CCC2	93	94*	.	-6	6	-3
C#CCOCCOCCOCCNc1nc(N2CCN(C(=O)[C@H](CCCN=C(N)N)n3cc(C(N)[C@@H](C)CC)nn3)CC2)nc(N2CCN(C(=O)[C@H](CCCCN)n3cc([C@@H](N)[C@H](C)CC)nn3)CC2)n1 (stereo not given in full)	85	0	.	-8	19	-2
COc1ccc(CN2CCNC(=O)C2CC(=O)N(C)Cc2cc(C)no2)cc1OC (stereo not given)	94	-8	9	-3	-2	2
CC(=O)c1ccc(OC(=O)C2CSC3(C)CCC(=O)N23)cc1 (stereo not given)	105	.	.	2	-27	6
CN(CCCNC(=O)C1CCCN(S(=O)(=O)c2cnc[nH]2)C1)c1ccccc1 (stereo not given)	112	100*	6	-6	-5	-2
COc1ccc(NC(=O)CSc2nnc(-c3ccccn3)n2Cc2ccco2)cc1OC	106	97*	-5	0	0	1
O=[N+]([O-])c1ccc2c(c1)C=C1CCCCC1(N1CCCC1)O2 (stereo not given)	105	92*	-2	-3	1	-1
CCN(c1ccc(NC(=O)CSCc2c(C)noc2C)cc1)C(C)C	102	99*	.	5	4	0
COc1ccc(NC(=O)N(C)C[C@H]2Oc3c(NC(=O)NC4CCCCC4)cccc3C(=O)N([C@H](C)CO)C[C@@H]2C)cc1	116	.	.	-2	5	0
CCN(CC(=O)NCc1cccs1)C(=O)c1ccc(NS(=O)(=O)c2cccc([N+](=O)[O-])c2)cc1	108	-1	.	-6	3	3
Cc1cccc(N(C)c2ncnc3onc(-c4ccc(F)cc4)c23)c1C	93	-21	1	-8	22*	-4
Cc1nnc(SCC(=O)Nc2sc3c(c2C(N)=O)CCCC3)[nH]c1=O	97	-3	29*	-6	-11	-2
O=C(NCc1ccco1)c1ccc(N2CCCCC2)c([N+](=O)[O-])c1	101	0	1	-4	4	-2
CC(OC(=O)C1CCCC1)C(=O)Nc1ncc(Cl)cc1Cl (stereo not given)	88	-27	.	-11	22*	-4
CCOC(=O)c1c(NC(=O)CC2Sc3ccc(C(F)(F)F)cc3NC2=O)sc(C)c1C (stereo not given)	100	-8	-3	-4	-13	-4
Cc1ccc(-c2nnn(CC(=O)N(c3cccc(O)c3)C(C(=O)NC(C)(C)C)c3cccs3)n2)o1 (stereo not given)	100	-3	3	-4	-12	2
COc1ccc(OC)c(-c2csc(CCn3nc(C)cc3C)n2)c1	82	.	5	-10	-4	-2

Source: PubChem (several laboratories)
